Holding throughout (conditions): mRNA level, 48 h; actives raise or lower the signal
Read-out in experiment [1]: MicroRNA 122 (MIR122), gene 406906
In words: LTEA_HepaRG_MIR122: Life Technologies and Expression Analysis (LTEA) Assay for MicroRNA 122 (MIR122) using HepaRG (AID 2283516). Note: the transcript read is the microRNA miR-122. The method, boiled down: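 HepaRG, 48 h exposure, 8-pt half-log from 100 uM, 0.5% DMSO; TaqMan qRT-PCR; bidirectional fit vs DMSO.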

Read-out in experiment [2]: matrix metalloproteinase-10 (MMP10), MMP10 (gene 4319)
In words: LTEA_HepaRG_MMP10: Life Technologies and Expression Analysis (LTEA) Assay for matrix metalloproteinase-10 (MMP10) using HepaRG (AID 2283517). An outline of the steps:
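HepaRG, collagen I, ~100,000 cells/well; serum-free induction medium; 48 h exposure, duplicate, 8-pt half-log to 100 uM, 0.5% DMSO. Readout: TaqMan qRT-PCR, normalized to ACTB/GAPDH/POLR2A; bidirectional fit vs DMSO.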

Read-out in another experiment: MYC, MYC (gene 4609)
In words: LTEA_HepaRG_MYC: Life Technologies and Expression Analysis (LTEA) Assay for MYC using HepaRG (AID 2283518). The method, boiled down: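 Differentiated human HepaRG cells, plated 48 h then switched to serum-free induction medium, were exposed in duplicate for 48 h to 8-point half-log series up to 100 uM in 0.5% DMSO. MYC mRNA measured by qRT-PCR, normalized to ACTB/GAPDH/POLR2A.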

Read-out in experiment [3]: matrix metalloproteinase-3 (MMP3), MMP3 (gene 4314)
In words: LTEA_HepaRG_MMP3: Life Technologies and Expression Analysis (LTEA) Assay for matrix metalloproteinase-3 (MMP3) using HepaRG (AID 2283519). An outline of the steps: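 Differentiated human HepaRG cells, plated 48 h on collagen I, were exposed in duplicate for 48 h in serum-free induction medium to eight half-log concentrations up to 100 uM in 0.5% DMSO. MMP3 mRNA was quantified by TaqMan qRT-PCR, normalised to ACTB, GAPDH and POLR2A.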

Read-out in experiment [4]: Paternally Expressed 10 (PEG10), PEG10 (gene 23089)
In words: LTEA_HepaRG_PEG10: Life Technologies and Expression Analysis (LTEA) Assay for Paternally Expressed 10 (PEG10) using HepaRG (AID 2283520). An outline of the steps:
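Chemicals tested on HepaRG cells for 48 h, highest concentration 100 uM. PEG10 expression assessed by qRT-PCR relative to DMSO control.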

Read-out in experiment [5]: Protein phosphatase 2A (PPP2R4), PTPA (gene 5524)
In words: LTEA_HepaRG_PPP2R4: Life Technologies and Expression Analysis (LTEA) Assay for Protein phosphatase 2A (PPP2R4) using HepaRG (AID 2283522). An outline of the steps:
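Gene-expression endpoint in HepaRG hepatic cells: 48 h treatment across eight half-log concentrations up to 100 uM in 0.5% DMSO. PPP2R4 mRNA by qRT-PCR, normalized to three endogenous control genes.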

Read-out in experiment [6]: Phosphatase and tensin (PTEN), PTEN (gene 5728)
In words: LTEA_HepaRG_PTEN: Life Technologies and Expression Analysis (LTEA) Assay for Phosphatase and tensin (PTEN) using HepaRG (AID 2283523). An outline of the steps: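 Differentiated human HepaRG cells, plated 48 h then switched to serum-free induction medium, were exposed in duplicate for 48 h to eight half-log concentrations up to 100 uM in 0.5% DMSO. PTEN mRNA measured by TaqMan qRT-PCR, normalized to ACTB/GAPDH/POLR2A, bidirectional fit versus DMSO.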

Read-out in experiment [7]: solute carrier (SLC22A1), SLC22A1 (gene 6580)
In words: LTEA_HepaRG_SLC22A1: Life Technologies and Expression Analysis (LTEA) Assay for solute carrier (SLC22A1) using HepaRG (AID 2283524). The method, boiled down: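 Human HepaRG cells were plated 48 h, switched to serum-free induction medium, then exposed in duplicate for 48 h to 8-point half-log series from 100 uM in 0.5% DMSO. SLC22A1 mRNA measured by qRT-PCR, normalized to ACTB/GAPDH/POLR2A, fitted bidirectionally versus DMSO.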

Read-out in experiment [8]: Pyruvate Dehydrogenase Kinase 4 (PDK4), PDK4 (gene 5166)
In words: LTEA_HepaRG_PDK4: Life Technologies and Expression Analysis (LTEA) Assay for Pyruvate Dehydrogenase Kinase 4 (PDK4) using HepaRG (AID 2283525). An outline of the steps:
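Differentiated human HepaRG cells, pre-cultured 48 h, were exposed in duplicate for 48 h in serum-free induction medium to eight half-log concentrations up to 100 uM in 0.5% DMSO. PDK4 mRNA was quantified by qRT-PCR, normalized to ACTB, GAPDH and POLR2A, bidirectional fitting versus DMSO.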

Read-out in experiment [9]: NAD(P)H dehydrogenase [quinone] 1 (NQO1), NQO1 (gene 1728)
In words: LTEA_HepaRG_NQO1: Life Technologies and Expression Analysis (LTEA) Assay for NAD(P)H dehydrogenase [quinone] 1 (NQO1) using HepaRG (AID 2283526). An outline of the steps: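 Human HepaRG hepatic cells received chemicals for 48 h in serum-free induction medium with 0.5% DMSO, up to 100 uM. Expression was assessed by TaqMan qRT-PCR against housekeeping controls and fitted bidirectionally against DMSO.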

Read-out in experiment [10]: Nuclear factor erythroid 2-related factor 2 (Homo sapiens) (UniProt Q16236)
In words: LTEA_HepaRG_NFE2L2: Life Technologies and Expression Analysis (LTEA) Assay for Nuclear factor erythroid 2-related factor 2 (NFE2L2) Transcription Factor using HepaRG (AID 2283527).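 Note: TaqMan qRT-PCR transcript level normalised to ACTB GAPDH and POLR2A housekeeping genes.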 An outline of the steps: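 Differentiated human HepaRG cells in serum-free induction medium were exposed for 48 h to eight concentrations (top 100 uM, half-log dilutions, 0.5% DMSO), in duplicate. NFE2L2 mRNA was quantified by TaqMan qRT-PCR, normalized to ACTB, GAPDH and POLR2A, with bidirectional fitting versus DMSO.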

Read-out in experiment [11]: succinate dehydrogenase complex iron sulfur subunit B (SDHB), SDHB (gene 6390)
In words: LTEA_HepaRG_SDHB: Life Technologies and Expression Analysis (LTEA) Assay for succinate dehydrogenase complex iron sulfur subunit B (SDHB) using HepaRG (AID 2283528). An outline of the steps:
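HepaRG, 48 h exposure, 8-pt half-log series from 100 uM in 0.5% DMSO, duplicates. Readout: SDHB mRNA by Fluidigm qRT-PCR vs housekeeping genes; bidirectional fit relative to DMSO.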

Read-out in experiment [12]: Signal transducer and activator of transcription 3 (Homo sapiens) (UniProt P40763)
In words: LTEA_HepaRG_STAT3: Life Technologies and Expression Analysis (LTEA) Assay for Signal transducer and activator of transcription (STAT3) using HepaRG (AID 2283529). The method, boiled down: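 Differentiated human HepaRG cells in serum-free induction medium were exposed in duplicate for 48 h to eight half-log concentrations up to 100 uM in 0.5% DMSO. STAT3 mRNA was quantified by TaqMan qRT-PCR, normalized to ACTB, GAPDH and POLR2A, and fitted bidirectionally against DMSO.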

Read-out in experiment [13]: solute carrier (SLCO1B1), SLCO1B1 (gene 10599)
In words: LTEA_HepaRG_SLCO1B1: Life Technologies and Expression Analysis (LTEA) Assay for solute carrier (SLCO1B1) using HepaRG (AID 2283530). The method, boiled down:
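Differentiated human HepaRG cells, plated 48 h, switched to serum-free induction medium and exposed in duplicate for 48 h to 8 half-log concentrations (top 100 uM) in 0.5% DMSO. SLCO1B1 mRNA by TaqMan qRT-PCR, normalized to ACTB/GAPDH/POLR2A.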

Read-out in experiment [14]: sulfotransferase 2A1 (SULT2A1), SULT2A1 (gene 6822)
In words: LTEA_HepaRG_SULT2A1: Life Technologies and Expression Analysis (LTEA) Assay for sulfotransferase 2A1 (SULT2A1) using HepaRG (AID 2283531). An outline of the steps:
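Differentiated human HepaRG cells in serum-free induction medium were exposed for 48 h to eight half-log concentrations (top 100 uM, 0.5% DMSO). SULT2A1 mRNA was measured by qRT-PCR, normalized to ACTB, GAPDH and POLR2A, and fitted bidirectionally against DMSO.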

Read-out in experiment [15]: Transforming Growth Factor (TGFA), TGFA (gene 7039)
In words: LTEA_HepaRG_TGFA: Life Technologies and Expression Analysis (LTEA) Assay for Transforming Growth Factor (TGFA) using HepaRG (AID 2283532). The method, boiled down:
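Differentiated human HepaRG cells, plated 48 h then switched to serum-free induction medium, were exposed in duplicate for 48 h to 8-point half-log series from 100 uM in 0.5% DMSO. TGFA mRNA measured by qRT-PCR, normalized to ACTB/GAPDH/POLR2A, bidirectional fit versus DMSO.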

Read-out in experiment [16]: Transforming Growth Factor (TGFB1), TGFB1 (gene 7040)
In words: LTEA_HepaRG_TGFB1: Life Technologies and Expression Analysis (LTEA) Assay for Transforming Growth Factor (TGFB1) Transporter using HepaRG (AID 2283533). The method, boiled down: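 Differentiated human HepaRG cells in serum-free induction medium were exposed in duplicate for 48 h to eight concentrations (top 100 uM, half-log steps, 0.5% DMSO). TGFB1 mRNA was quantified by qRT-PCR, normalized to ACTB, GAPDH, POLR2A, and fitted bidirectionally against DMSO.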

Read-out in another experiment: TIMP1, TIMP1 (gene 7076)
In words: LTEA_HepaRG_TIMP1: Life Technologies and Expression Analysis (LTEA) Assay for TIMP1 using HepaRG (AID 2283534). The method, boiled down:
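Differentiated human HepaRG cells in serum-free induction medium were exposed 48 h to chemicals (8 half-log concentrations, top 100 uM, 0.5% DMSO). TIMP1 mRNA was quantified by TaqMan qRT-PCR, normalized to ACTB/GAPDH/POLR2A; bidirectional fit versus DMSO.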

Read-out in experiment [17]: Tumor necrosis factor receptor 1 (TNFRSF1A), TNFRSF1A (gene 7132)
In words: LTEA_HepaRG_TNFRSF1A: Life Technologies and Expression Analysis (LTEA) Assay for Tumor necrosis factor receptor 1 (TNFRSF1A) using HepaRG (AID 2283535). The method, boiled down: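 Differentiated human HepaRG cells were exposed in duplicate for 48 h in serum-free induction medium to eight concentrations (top 100 uM, half-log steps, 0.5% DMSO). TNFRSF1A mRNA was quantified by qRT-PCR, normalized to ACTB, GAPDH and POLR2A, then fitted bidirectionally against DMSO.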

Calls of active or inactive are those of the source. Rule for the calls: active = hit-call score of the fitted dose curve at least 0.9, where 1 is the maximum; inactive = score below 0.9.

By AC50 is commonly meant the concentration at which the activity in the assay is half-maximal.

Nuclear factor erythroid 2-related factor 2 (Homo sapiens), sequence (Q16236 whole entry, looked up): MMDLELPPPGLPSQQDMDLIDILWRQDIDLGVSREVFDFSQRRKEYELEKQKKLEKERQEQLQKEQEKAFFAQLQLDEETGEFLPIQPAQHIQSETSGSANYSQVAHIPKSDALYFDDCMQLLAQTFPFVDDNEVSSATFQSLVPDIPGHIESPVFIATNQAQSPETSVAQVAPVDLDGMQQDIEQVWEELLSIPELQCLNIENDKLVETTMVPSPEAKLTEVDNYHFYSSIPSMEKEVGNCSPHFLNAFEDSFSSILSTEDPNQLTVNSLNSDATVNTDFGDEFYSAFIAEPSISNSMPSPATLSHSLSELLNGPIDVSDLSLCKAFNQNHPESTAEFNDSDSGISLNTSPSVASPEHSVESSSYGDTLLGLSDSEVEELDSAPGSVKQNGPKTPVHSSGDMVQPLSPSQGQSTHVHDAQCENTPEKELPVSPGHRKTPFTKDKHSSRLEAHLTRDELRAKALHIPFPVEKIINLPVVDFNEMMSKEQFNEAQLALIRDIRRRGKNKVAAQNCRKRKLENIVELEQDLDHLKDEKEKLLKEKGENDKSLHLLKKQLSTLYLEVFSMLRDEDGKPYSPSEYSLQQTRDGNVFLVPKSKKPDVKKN
Signal transducer and activator of transcription 3 (Homo sapiens), sequence (P40763 whole entry, looked up): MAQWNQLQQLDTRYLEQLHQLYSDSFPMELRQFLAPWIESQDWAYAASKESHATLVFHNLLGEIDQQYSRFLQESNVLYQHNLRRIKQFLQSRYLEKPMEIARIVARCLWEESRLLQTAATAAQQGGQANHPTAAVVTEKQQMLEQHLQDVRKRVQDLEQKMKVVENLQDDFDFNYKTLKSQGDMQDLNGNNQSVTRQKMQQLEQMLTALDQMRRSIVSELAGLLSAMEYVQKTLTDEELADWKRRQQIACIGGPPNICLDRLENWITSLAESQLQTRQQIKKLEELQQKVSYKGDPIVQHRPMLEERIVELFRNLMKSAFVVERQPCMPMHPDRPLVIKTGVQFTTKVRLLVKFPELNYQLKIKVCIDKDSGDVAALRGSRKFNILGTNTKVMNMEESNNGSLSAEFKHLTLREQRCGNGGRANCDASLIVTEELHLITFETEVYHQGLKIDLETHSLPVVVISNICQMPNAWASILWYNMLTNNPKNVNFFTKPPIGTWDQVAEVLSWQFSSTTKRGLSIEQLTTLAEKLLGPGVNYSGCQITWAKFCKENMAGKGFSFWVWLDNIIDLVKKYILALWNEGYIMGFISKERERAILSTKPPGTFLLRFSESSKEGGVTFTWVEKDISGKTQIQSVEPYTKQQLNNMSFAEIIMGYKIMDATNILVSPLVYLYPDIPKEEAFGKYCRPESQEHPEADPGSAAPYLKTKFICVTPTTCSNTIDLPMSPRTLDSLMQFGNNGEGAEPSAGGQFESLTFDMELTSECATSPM

For `CCSC(=O)N1CCCCCC1`, the outcome in [1] is “inactive”; in experiment [2], “inactive”; with MYC, MYC (gene 4609) it was “inactive”; in experiment [3] it was “inactive”; in [4] it was “inactive”; in experiment [5] it was “inactive”. Moreover, the compound was classed as inactive in experiment [6], in [7], in [8], in experiment [9], in [10] and in experiment [11]. The outcome in [12] was “inactive”; in experiment [13], “inactive”; in [14] it was “inactive”; in experiment [15] it was “inactive”; in experiment [16] it was “inactive”; in the experiment with TIMP1, TIMP1 (gene 7076) it was “inactive”. The outcome in experiment [17] was inactive.
As for `COC(=O)c1c(C(F)F)nc(C(F)(F)F)c(C2=NCCS2)c1CC(C)C`, the outcome in experiment [1] is “inactive”; in experiment [2], “inactive”; with MYC, MYC (gene 4609), “inactive”; in [3], “inactive”; in experiment [4], “inactive”; in experiment [5] it was “inactive”. Further, the outcome in [6], in experiment [7], in experiment [8], in [9], in experiment [10] and in experiment [12] was inactive. Also, the outcome in [13] is “inactive”; in experiment [14] it was “inactive”; in experiment [15], “inactive”; in experiment [16], “inactive”; with TIMP1, TIMP1 (gene 7076) it was “inactive”; in experiment [17], “inactive”.
Consider `CCOc1cc(C(C)(C)C)ccc1C1COC(c2c(F)cccc2F)=N1` (stereo unspecified), for which the compound was called inactive in experiment [1], in experiment [2], in experiment [3], in experiment [4], in experiment [5] and in experiment [6]. Moreover, the compound was called inactive in experiment [7], in experiment [8], in experiment [9], in experiment [10], in [11] and in [12]. The outcome is “inactive” in experiment [13]; “inactive” in experiment [15]; “inactive” in [16]; “inactive” with TIMP1, TIMP1 (gene 7076); “inactive” in experiment [17]. The AC50 with MYC, MYC (gene 4609) was 33 µM (active); in experiment [14], 8.25 µM (active).

These data come from PubChem BioAssay (EPA / NIEHS).
